According to PubChem BioAssay (NCI):
About 83,000 compounds went through this panel and 20% of them were active in at least one assay; those are over-represented in the sample as a whole.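 For each line, cells grew in 96-well plates with the test compound present at a single concentration for 48 hours.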 Unmarked numbers belong to inactive results. The source made the active and inactive calls. How the source made its calls: active means growth percent below 10; inactive means the rest.

Experiments:
Assay in all cases: NCI-60 one-dose screen, 48 h (100 = growth as untreated, 0 = no growth, -100 = all killed)
Settings in all cases: 10 µM
T-47D breast = test system: T-47D breast
BT-549 breast = test system: BT-549 breast
MDA-MB-435 melanoma = test system: MDA-MB-435 melanoma
SW-620 colon = test system: SW-620 colon
MCF7 breast = test system: MCF7 breast
HCT-116 colon = test system: HCT-116 colon
HCC-2998 colon = test system: HCC-2998 colon
KM12 colon = test system: KM12 colon

SMILES | growth (T-47D breast) | growth (BT-549 breast) | growth (MDA-MB-435 melanoma) | growth (SW-620 colon) | growth (MCF7 breast) | growth (HCT-116 colon) | growth (HCC-2998 colon) | growth (KM12 colon)
C=CCNCCN1C(=O)c2ccc3c4c(ccc(c24)C1=O)C(=O)N(CCNCC=C)C3=O | -51.5% (active) | 21.8% | -85.2% (active) | -50.3% (active) | -60.1% (active) | -23% (active) | -81.2% (active) | -53.7% (active)
CN1CCN(CC(=O)Nc2cccc(-n3cc(-c4ccncc4)c(-c4ccc(Cl)c(O)c4)n3)c2)CC1 | 61.3% | 36.6% | -47.5% (active) | 20.8% | 15.2% | 17.3% | 85.6% | 26.1%
COc1cc(/C=C2\CCCC3=C2N=C2SC(C)=CN2C3c2cc(OC)c(OC)c(OC)c2)cc(OC)c1OC (configuration not stated) | 33.1% | -14.5% (active) | 1.99% (active) | -0.154% (active) | 16% | -86.2% (active) | -88% (active) | -80.4% (active)
OC(CNc1ccnc2cc(Cl)ccc12)CNC1CCCCC1 (configuration not stated) | 65.6% | 70% | 52.5% | 92.9% | 75.7% | 68.9% | 64.3% | 83.5%
Cc1n[nH]c(C)c1N=Nc1cccc2c1C(=O)c1ccccc1C2=O | 79.3% | 100% | 107% | 84.6% | 81% | 77.8% | 96.1% | 99.5%
COc1ccc(C2CC(c3cccs3)=NN2c2ccc(S(N)(=O)=O)cc2)cc1 (configuration not stated) | 85.1% | 99.7% | 82% | 100% | 75% | 70.7% | 92.5% | 91.5%
O=C1c2ccccc2C(=O)c2c1ccc1c(=O)n(-c3ccccc3C(F)(F)F)nnc21 | 15.8% | 52.8% | -89.5% (active) | 11.4% | -51.7% (active) | -5.21% (active) | 28.9% | 27.2%
CCCCN(CCCC)C(=O)[C@H](CC)[C@@H]1CC[C@@H](C)[C@@H]([C@H](C)[C@@H](O)[C@@H](C)C(=O)[C@H](CC)C2O[C@]3(C=C[C@@H](O)[C@]4(CC[C@@](C)([C@H]5CC[C@](O)(CC)[C@H](C)O5)O4)O3)[C@H](C)C[C@@H]2C)O1 (some centres not stated) | 5.04% (active) | 8.46% (active) | 4.48% (active) | 9.41% (active) | -14.1% (active) | 2.55% (active) | 2.49% (active) | 20.6%
CS(=O)(=O)c1nccc(-c2c(-c3cccc(OCc4ccccc4)c3)nc3sccn23)n1 | 65% | 54.9% | 78.5% | 47.1% | 77.4% | 58.3% | 32.4% | 50.7%
CN(C)CCOc1cccc(-c2nc3sccn3c2-c2ccnc(S(C)(=O)=O)n2)c1 | 74.7% | 104% | 96.8% | 91.7% | 88.3% | 92.6% | 106% | 102%
N#CC1=C(N)Oc2cc(N)ccc2C1c1cccnc1 (configuration not stated) | 94.2% | 88.4% | 71.8% | 90.1% | 89.4% | 88.3% | 82.4% | 89.7%
CC(C)[N+]1(C)C2CC[C@@H]1CC(OC(=O)C(CO)c1ccccc1)C2 (some centres not stated) | 96.6% | 106% | 104% | 101% | 111% | 107% | 103% | 115%
COc1ccc(C(=O)N/N=C/c2cc(C(F)(F)F)ccc2Cl)cc1 | 90% | 96.1% | 91.1% | 98.8% | 60.3% | 93.2% | 95.7% | 101%
NC1=CC(=O)C(=O)c2cccnc21 | 97.9% | 86% | -82.8% (active) | 73.8% | 52.5% | 86.6% | 83% | 76.7%
COc1ccc([C@H]2[C@H](C(=O)Nc3cccnc3)c3ccccc3C(=O)N2c2ccccc2)cc1 | 74% | 90.5% | 99.1% | 91.4% | 95.7% | 49.4% | 100% | 60.7%
O=C(O)c1cc([N+](=O)[O-])ccc1Oc1ccccc1 | 106% | 92.7% | 94.1% | 96.1% | 99.3% | 102% | 105% | 98.2%
Cc1cc(NC(=O)c2ccc(C)c(Nc3nccc(-c4cccnc4)n3)c2)cc(-n2cnc(C)c2)c1 | -4.71% (active) | 41.1% | 12.2% | 50.2% | 24.4% | -64.1% (active) | 70.8% | 35.1%
CCc1ccc(-c2ccc(-n3nc(C)c4c(N)nc(Cc5ccccc5)nc43)cc2)cc1 | 49.7% | 72% | 82.7% | 77.8% | 58.1% | 59.1% | 23.7% | 53.5%
COc1ccc(Cc2cnc(N)nc2N)cc1OC | 101% | 106% | 107% | 98.7% | 100% | 99.8% | 105% | 110%
CC(C)Cc1ccc([C@H](C)C(=O)O)cc1 | 102% | 107% | 103% | 110% | 94.8% | 103% | 108% | 108%
CC(C)(C)c1ccc(S(=O)(=O)Oc2ccc(NC(=O)C3CCCCC3)cc2)cc1 | 0.897% (active) | 51.8% | 59.6% | 51.9% | 19.8% | 30.8% | 51.8% | 31.7%
O=C(/C=C/c1cccc(B(O)O)c1)c1cccc(B(O)O)c1 | 11.1% | -91% (active) | 0.799% (active) | -41.3% (active) | 0.092% (active) | -88.3% (active) | -86.4% (active) | -64.4% (active)
COc1cc(-c2nn(-c3cccc(NC(=O)NCCNC(=O)c4cccc(C(F)(F)F)c4)c3)cc2-c2ccncc2)ccc1Cl | 52.7% | 14.2% | -41.6% (active) | 36.1% | 12.7% | 24.4% | 67.3% | 18.9%
CC[C@@H]1NC(=O)[C@H]([C@H](O)[C@H](C)C/C=C/c2ccc(CN3C(=O)CCCC3=O)cc2)N(C)C(=O)[C@H](C(C)C)N(C)C(=O)[C@H](CC(C)C)N(C)C(=O)[C@H](CC(C)C)N(C)C(=O)[C@@H](C)NC(=O)[C@H](C)NC(=O)[C@H](CC(C)C)N(C)C(=O)[C@H](C(C)C)NC(=O)[C@H](CC(C)C)N(C)C(=O)CN(C)C1=O | 25.3% | 8.44% (active) | 10.8% | 56% | 25.3% | 16% | 69.6% | 45.9%
COc1ccc(-c2cc(-c3cc(OC)ccc3OC)nc(N)c2C#N)cc1 | 54.4% | 24.7% | 46.8% | 65.5% | 38.9% | 35.1% | 76.6% | 71.7%
Cc1[nH]c2ccccc2c1/C=N/Nc1ncnc2sc3c(c12)CCN(CC(=O)OC(C)(C)C)C3 | 80.7% | 81.4% | 32.3% | 60% | 65.4% | 40.8% | 99.5% | 76%
CNS(=O)(=O)Oc1ccc(-c2ccc3occc3c2)cc1 | 89.1% | 91.5% | 100% | 102% | 111% | 95.5% | 96.5% | 99%
CN(C)CCOc1ccc(-c2nc3sccn3c2-c2ccnc(S(C)(=O)=O)n2)cc1 | 110% | 118% | 107% | 104% | 90.2% | 98.1% | 111% | 113%
COc1cccc(C2C(C#N)=C(N)Oc3cc(N)ccc32)c1 (configuration not stated) | 10.4% | 47.3% | -30.5% (active) | 18.7% | 12.1% | 23.2% | 39.1% | 24.6%
